Source: PubChem
This excerpt belongs to a sample that is enriched for hits.
NS1 function inh: qHTS Assay for Inhibitors of Influenza NS1 Protein Function | 270,000 tested, 0.4% active | Potency, µM (highest dose often 46.1 µM), for inactives: at the highest dose activity, positive = more growth; calls by dose curve; also: potency is read from the fitted curve at half-maximal effect; actives are rising curves; nearly all actives have a fitted effect of over 50% in size
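Read-out: OD600 growth recovery of NS1-expressing budding yeast. Cells grown overnight at 30C in -URA glucose medium, washed, resuspended and diluted 1:100 in 2% galactose assay medium, pH 6.0. Same strain lacking NS1 served as positive control.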
Shiga toxin inh: A qHTS for Small Molecule Inhibitors of Shiga Toxin | 290,000 tested, 9.2% active | Vero cells, Shiga toxin protein synthesis inhibition reporter | AID 2315, 2010 | inhibition, % at 38.7 µM; in the data active = inhibition mostly above about 28%, no sharp cut-off; inactive = mostly below about 43%; also: 0% is about no effect
AmpC inh no detg: qHTS Inhibitors of AmpC Beta-Lactamase (assay without detergent); AmpC nitrocefin hydrolysis, absorbance 480 nm, 0.0001% Triton; Potency, µM (titrated, usually from 57.1 µM), without a hit: at the highest dose activity change, negative = inhibition, usual class: inhibitors; AID 485341, 2010; P00811; 330,000 tested, 0.52% active;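 also: potency is read from the fitted curve at half-maximal effect; plate controls were no compound for no effect and no enzyme for full effect; nearly all actives have a fitted effect of over 20% in size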
Target sequence (P00811 whole entry, looked up): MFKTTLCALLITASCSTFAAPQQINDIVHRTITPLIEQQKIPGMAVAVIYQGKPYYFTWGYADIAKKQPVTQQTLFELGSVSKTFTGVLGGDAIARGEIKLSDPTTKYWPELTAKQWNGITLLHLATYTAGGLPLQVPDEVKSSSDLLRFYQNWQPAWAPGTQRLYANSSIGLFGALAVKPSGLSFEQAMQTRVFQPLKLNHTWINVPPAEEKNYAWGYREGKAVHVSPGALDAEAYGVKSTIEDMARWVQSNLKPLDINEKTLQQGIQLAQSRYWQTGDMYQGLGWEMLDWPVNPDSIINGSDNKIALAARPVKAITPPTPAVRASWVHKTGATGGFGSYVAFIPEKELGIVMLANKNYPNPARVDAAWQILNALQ
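AmpC (5.3 nM in the dispensed reagent) in 20 mM phosphate pH 7.0 with 0.01% (detergent screen) or 0.0001% Triton X-100 was preincubated with compounds for 15 min at room temperature. Nitrocefin was then added from an 800 uM solution, and hydrolysis was followed at 480 nm.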
AmpC detergent: qHTS Inhibitors of AmpC Beta-Lactamase (assay with detergent) | P00811 | AmpC hydrolysis of nitrocefin, absorbance 480 nm, 0.01% Triton | Potency, µM (top dose mostly 114 µM), for inactives: at the top dose activity change, negative = inhibition, hits mostly inhibitors | 370,000 tested, 0.041% active | AID 485294, 2010;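 also: potency is read from the fitted curve at half-maximal effect; 0% = no-compound wells and -100% = no-enzyme wells; nearly all actives have a fitted effect of over 25% in size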
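AmpC (5.3 nM in the dispensed reagent) in 20 mM phosphate pH 7.0 with 0.01% (detergent screen) or 0.0001% Triton X-100 was preincubated with compounds for 15 min at room temperature. Nitrocefin was then added from an 800 uM solution, and hydrolysis was followed at 480 nm.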
CHX counter: Cycloheximide Counterscreen for Small Molecule Inhibitors of Shiga Toxin; max response, %; cell reporter, cycloheximide protein synthesis inhibition counterscreen; 300,000 tested, 12% active; in the data active = max response mostly above about 13%, no sharp cut-off; inactive = mostly below about 14%; also: read at 38.3 µM for the half of the compounds with a filed dose; 0% is about no effect
Starred values were filed as active, the others as inactive; u = inconclusive; x = no result shown; [ ] = dose if it differs, or a comment. Unless noted, calls follow the shape of the dose curve; as a rule, active = well fitted curve in the direction sought with a large enough effect; inconclusive = small, poorly fitted or top-dose-only effect, or another doubt; inactive = no such curve, though single readings can be large; an effect the other way counts as inactive or inconclusive.

SMILES | NS1 function inh | Shiga toxin inh | AmpC inh no detg | AmpC detergent | CHX counter
CN(C)S(=O)(=O)Oc1cccc(C(=O)Nc2ccccc2Cl)c1 | -59.7% | 92.9* | -13.1% | -10.5% | 40.6*
CCOC(=O)/C=C/COc1ccccc1[N+](=O)[O-] | x | 102.5* | -8.4% | -5.5% | 46.7*
O=C(NCc1ccco1)c1noc2c1CCCCC2 | -30.4% | 39.9* | -12.7% | -14.5% | 33.0*
CCOC(=O)C1=C(CSc2nc(-c3ccccc3)ccc2C#N)OC(N)=C(C#N)C1c1ccc(OC)cc1 (stereo not drawn) | u | 62.8 | -53.3% | -11.7% | 62.8*
O=C(N/N=C/c1ccccc1)C(=O)N/N=C/c1ccccc1 | -13.1% | 20.1 | -13.6% | 2.2% | -7.2
COc1ccc(/C(C)=N/NC(=O)c2ccc(NS(=O)(=O)c3cccs3)cc2)cc1 | 6.6% | 25.3 | 10µM* | -9.6% | 12.7
CC[C@H](C)[C@H](NC(=O)[C@H](Cc1ccc(O)cc1)NC(=O)[C@@H]1CCCN1C(=O)[C@@H](NC(=O)[C@@H](N)CCCCN)[C@@H](C)CC)C(=O)N[C@@H](CC(C)C)C(=O)O | x | 2.3 | x | x | -3.5
COc1ccc(CCNC(=O)CN2C(=O)NC3(CCCCC3)C2=O)cc1 | x | x | -4.4% | x | x
CN(Cc1ccco1)C(=O)C1CCN(c2nnc(-n3cccc3)s2)CC1 | -0.9% | 21.1 | 47.4% | u | -3.8
N#Cc1ccccc1NCc1ccccc1 | -1.6% | -8.5 | -22.0% | u | -0.7
Cc1noc(C)c1NC(=O)Nc1ccc2c(c1)C(=O)N([C@H](C)CO)C[C@H](C)[C@@H](CN(C)S(=O)(=O)c1ccccc1)O2 | x | x | 113.3% | x | x
COc1ccc2[nH]c3c(NCc4ccco4)ncnc3c2c1 | -7.1% | 96.7* | u | -3.0% | 35.7*
O=C(NCCc1ccccc1)c1ccc(CSc2nc3cccnc3n2Cc2ccccc2)cc1 | x | x | x | 5.4% | x
O=c1[nH]c2ccccc2cc1-c1noc(-c2cccnc2)n1 | 4.6% | 37.8 | -25.1% | -9.3% | 2.2
COc1ccc(NC(=O)c2ccc(S(=O)(=O)NCc3cccnc3)cc2)cc1 | 1.8% | 30.9 | -6.7% | -0.2% | 9.5*
Cc1cc(Br)c(NC(=O)COC(=O)C2CCCCC2)c(Br)c1 | x | x | -17.6% | x | x
COc1ccc(C(=O)NC2CCSc3ccccc32)cc1 (stereo not drawn) | -6.3% | 35.1* | -9.0% | 4.9% | 18.6*
Cc1ccccc1N1C(=O)c2sc3nc4c(c(=O)n3c2C1=O)CCC4 | -80.9% | 8.0 | -34.5% | u | -3.2
CCCCN(C)CCCNC(=O)Cn1ncc2c3ccccc3n(Cc3cc(C)ccc3C)c2c1=O | x | x | x | 14.3% | x
COC(=O)c1cccc(NC(=O)c2cccnc2C(=O)O)c1C | 3.4% | 58.7* | -4.1% | -0.2% | 29.3*
CCN(CC)C(=O)[C@H]1CC(CC(=O)NCCN2CCOCC2)C(=O)N2CCc3c([nH]c4ccccc34)[C@]12C (stereo partly drawn) | x | x | 18.4% | x | x
COc1ccc(CCNC(=O)c2nn(C)cc2Cl)cc1 | -5.3% | 75.8* | u | -0.2% | 26.9*
CCOC(=O)C1(CC2CCCCO2)CCN(Cc2cc(F)ccc2-n2cccn2)CC1 (stereo not drawn) | 0.8% | 72.0 | -17.4% | 0.5% | 26.7*
CCOC(=O)N1CCN(C(=O)CSc2nnc(-c3ccc(Cl)s3)o2)CC1 | 3.6% | -7.6 | -1.9% | u | -4.0
O=C(COc1ccc2ccccc2c1Br)N1CCOCC1 | -4.8% | 39.2* | 37.3% | -12.2% | 24.7
SMILES | NS1 function inh | Shiga toxin inh | AmpC inh no detg | AmpC detergent | CHX counter
O=c1[nH]ncc(N/N=C\c2ccc(O)cc2O)c1Cl | x | -7.4 | -29.0% | -15.6% | -1.2
CCCCc1ccc(NC(=S)N2CCN(C)CC2)cc1 | -0.9% | 24.8 | 10.4% | -0.5% | 20.1*
COc1ccccc1NC(=S)NNC(=O)c1ccc(Cl)cc1Cl | -27.4% | 51.3* | -35.6% | -11.8% | 31.0*
CSc1nc(-c2ccccc2)nn1S(=O)(=O)c1ccccc1 | 4.8% | 35.3 | -18.6% | -2.0% | 17.5*
O=C(Nc1cccc(O)c1)c1ccccc1 | -4.2% | 37.7* | -16.8% | -0.7% | 20.1*
O=C(O)CC12C[C@H]3C[C@@H](CC(O)(C3)C1)C2 | -1.0% | x | x | x | x
O=C(Nc1c2c(nn1-c1ccccc1)CS(=O)(=O)C2)c1cc2ccccc2o1 | 4.9% | 10.6 | -26.3% | 3.4% | 7.2
CCOC(=O)c1ccccc1NC(=O)c1cc2ccccc2o1 | 10.3% | 64.8 | -21.9% | -2.0% | 6.0
O=C(C1CCN(C2CCN(Cc3ccc4c(c3)CCO4)CC2)CC1)N1CCOCC1 | -0.2% | -12.1 | -17.9% | 6.5% | -2.8
CCS(=O)(=O)c1nc(S(=O)(=O)c2ccc(Cl)cc2)c(NCCCN2CCOCC2)s1 | -17.5% | 8.4 | 44.8% | -0.2% | -3.0
CCOC(=O)c1c(C)n(-c2ccc(OC)cc2)c2c(C/C(C)=N/O)c(Br)c(OC)c(O)c12 | 4.6% | -12.0 | -17.1% | -13.6% | 10.4
O=C(CCC(=O)N1CC2CCCN2c2ccccc21)NCc1ccc(Cl)cc1 (stereo not drawn) | x | x | x | -7.1% | x
COc1ccccc1Nc1nc(C)cc(C)n1 | 1.8% | 15.2 | 1.1% | u | -2.8
CC(C)(C)OC(=O)C[C@@H]1C/C=C\C[C@H](CC(=O)N(CCO)Cc2ccccc2)C(=O)NC[C@H](c2ccccc2)OC1=O | x | x | 170.2% | x | x
Cc1cc(C)c2c(CN3CCC(C)CC3)cc(=O)oc2c1 | -1.1% | 60.8* | -19.1% | -4.1% | 38.5*
C/C(=N\NC(N)=S)c1ccc2c(c1)OCCO2 | -5.0% | 42.9* | -24.7% | -5.2% | 26.5*
CC(=O)N1CC(=O)N(c2ccccc2)C1=O | -0.1% | -5.5 | -21.8% | u | -3.2
O=C(CC1SC(=O)N(c2ccccc2)C1=O)Nc1ccc(Br)cc1 (stereo not drawn) | 5.8% | 50.9* | 8.91µM* | -6.3% | 23.9*
CCn1c(/C=C/c2ccccc2)nc2ccccc21 | -31.6% | 62.2* | -27.7% | 1.5% | 33.2*
O=C(Nc1cccc([N+](=O)[O-])c1)c1ccc2snnc2c1 | -4.3% | -5.9 | -12.5% | -6.8% | -3.6
COc1cc(C)ccc1OCc1cc(C(=O)N(C)CCCN2CCOCC2)no1 | -7.9% | 95.9* | 47.9% | -13.7% | 54.7*
CN1CCN(c2ccc(NC(=O)COc3ccccc3Cl)cc2)CC1 | 2.5% | 76.2* | 13.7% | -11.7% | 26.4*
CN(C)CCn1c2ccccc2c2nc3ccc([N+](=O)[O-])cc3cc21 | 2.9% | 38.9* | -0.2% | 1.1% | 15.7*
CCOC(=O)c1ccc(N2C(=O)Cc3cc(OCC)c(OCC)cc3C2c2ccccc2)cc1 (stereo not drawn) | x | x | x | 7.4% | x
CC(=O)Nc1ccc(OCC(O)Cn2cnc3ccccc32)cc1 (stereo not drawn) | -7.0% | -9.3 | -16.4% | 2.2% | -1.0
CC(=O)Cn1nnc(-c2ccc(C(F)(F)F)cc2)n1 | 2.4% | 60.6* | -5.1% | 5.3% | 26.9*
CCOc1cc(/C=N\Nc2nc(-c3ccc(C)cc3)c(NC(C)=O)s2)ccc1O | 22.7% | 23.5 | -26.7% | 3.7% | 2.0
COc1cc(C2Nc3ccccc3C(=O)N2c2ccc3c(c2)OCCO3)ccc1OCC(C)C (stereo not drawn) | 4.7% | 61.2* | -10.7% | 2.0% | 31.2*
COc1ccc(NC(=O)CSc2nc(O)cc(=O)n2-c2ccccc2OC)cc1 | u | -3.1 | -15.8% | u | -1.5
